Laboratory results: ChEMBL document CHEMBL4513216, “Probing the Open Global Health Chemical Diversity Library for Multistage-Active Starting Points for Next-Generation Antimalarials” (ACS Infect Dis, 2020)
In all, about 69,000 compounds went through this assay and about 8,600 (12%) showed an effect of 50% or more. Only a selection was taken, and strong results are over-represented in it overall.

The compounds below were run on Plasmodium berghei (assay: Screen against P. berghei liver stage (PbLuc), transformed with Luciferase, at 10uM). Details: tested at 10 uM.
Format: functional, HepG2

Compound | INHIBITION
COc1ccc(OC)c(C2CCN(C3CCN(C(C)=O)CC3)C2)c1 (stereo unspecified) | 27.7%
COc1cc(C(=O)Nc2cn[nH]c2)ccc1C | 10.45%
O=C(NCC1(O)CCOCC1)c1ccc(F)cc1 | 54.8%
Cc1ccc(C(=O)N2CCCC(Nc3ccc(F)cc3)C2)cc1 (stereo unspecified) | 36%
COCC(=O)N1CCN(Cc2csc(-c3ncccn3)n2)CC1 | 38.9%
Cc1cc(N2CCC(CO)(CC3CCCCO3)CC2)c2ccccc2n1 (stereo unspecified) | 47.6%
CCN(Cc1noc(C(C)(C)C)n1)Cc1ccc(C#N)cc1F | 28%
COC(=O)N1CCC2(CC1)N=C(CCC(C)C)NC2=O | 76.7%
O=C(Nc1ccc2c(c1)OCO2)N1CCN(CCn2ccnc2)CC1 | 6.99%
c1cncc(-c2ncnc3c2CCN(Cc2cccs2)CC3)c1 | -49.8%
O=S(=O)(NC1=NCN(CCc2ccccc2)CN1)c1ccc(F)cc1 | -4.52%
Cn1nc(CN2CCCC2)c2c1CN(CC1CC1)CC2 | 11.6%
CC(=O)N1CCOCC2(CCN(Cc3ccc(C)s3)CC2)C1 | 20.2%
CNCc1nc(-c2ccc3c(c2)OCO3)c[nH]1 | 8.4%
c1ccn2c(SCC3CN=C(N4CCOCC4)S3)ncc2c1 (stereo unspecified) | 0.705%
CCC(Nc1ccc(CCN2CCCCC2)cc1)C(N)=O (stereo unspecified) | 57.2%
CC(C)(C)n1cc(C(=O)N2CCN(Cc3ccco3)CC2)cn1 | 6.15%
CCCc1cc(N2CCC(NC3CCC(O)CC3)CC2)nc(C)n1 (stereo unspecified) | 2.15%
Cc1noc(C)c1CCC(=O)N1CCn2cccc2C1C (stereo unspecified) | -19.7%
COc1ccc2c(c1)[nH]c1c(N(C)CC3OCCO3)ncnc12 | -13.6%
CSc1nsc(NC(=O)N(C)Cc2ccc3c(c2)OCO3)n1 | -29.6%
Cc1nocc1C(=O)N1CCCC2(CCN(c3ccsc3)C2=O)C1 (stereo unspecified) | -107%
CCOc1c(Cl)cccc1NCc1cc(C)on1 | -10.2%
CNC(=O)CCc1cc(C2CCCN2S(C)(=O)=O)nc(C)n1 (stereo unspecified) | 6.33%

Compound | INHIBITION
COC1CCCN(C(=O)NCCCF)C1 (stereo unspecified) | 55.5%
Cc1occc1C(=O)N1CCC2(CCN(C(=O)c3cccnc3)C2)CC1 | 28.5%
CN(C)C(=O)c1n[nH]c2c1CN(Cc1ccccn1)CC2 | -27%
COc1ccc(C2CCCN2C(=O)c2ccnc(NC3CC3)c2)cc1 (stereo unspecified) | -59.3%
O=C(Cc1ccc(F)cc1)NCCNCc1cccc(O)c1 | 5.9%
Cn1cc(-c2csc(N3CCCCCC3)n2)cn1 | 79.8%
CCc1nc2c(c(NC3CC3)n1)CCN(C(=O)N1CCN(C)CC1)CC2 | 7.65%
COc1ccc(Cl)cc1S(=O)(=O)N1C[C@H]2CC[C@@H](C1)N(C)C2=O | 48.9%
Cn1cc(Br)c(=O)c(NS(=O)(=O)c2ccc(Cl)cc2)c1 | -4.68%
CN1CC2(CCN(C(=O)c3cn4cccnc4n3)CC2)CC1=O | -28.9%
Cn1c(SCC(O)COCc2ccc(Cl)cc2)nnc1C1CC1 (stereo unspecified) | -18.6%
Cc1c(Cl)cccc1NC(=O)CCNc1ccc(C#N)cn1 | -128%
CN(C)Cc1cc(=O)n2c(n1)CN(Cc1ccco1)CCC2 | 26.5%
Cc1cccc(-n2ncc3c2CCCC3NCc2cccc(O)c2)c1C (stereo unspecified) | 31.9%
COc1ccc(F)c(CN2CCCC3(CCN(S(C)(=O)=O)C3)C2)c1 (stereo unspecified) | 47%
Cc1ccc(N2CCC(NCc3cnc(C4CCC4)s3)CC2)nc1 | 34.7%
Cc1c(C(=O)N2CCNC(=O)C2)sc2nc[nH]c(=O)c12 | 20.6%
Cc1cccc(C)c1OCCNC(=O)C(C)n1cncn1 (stereo unspecified) | -42.3%
Oc1ccc(Cl)cc1CNCc1cccc(C(F)(F)F)c1 | 27.4%
Cc1cccc(NC(=O)C2CCCN2C(=O)c2ccco2)c1C (stereo unspecified) | 72.5%
Cc1ccnc(NC(=O)c2ccc(Cl)o2)c1 | 32.4%
Cc1nc(N(C)CCN(C)C)c2cnn(C)c2n1 | 29.2%
O=C(COc1ccc(Cl)cc1Cl)N1CCCSCC1CN1CCOCC1 (stereo unspecified) | 60.1%
CC(CNCc1ccc(F)cc1)Oc1ccccn1 (stereo unspecified) | 13.8%

Compound | INHIBITION
Cc1ccnc(C2COCCN2C)n1 (stereo unspecified) | 8.905%
O=C(Nc1cccc(CNCc2csc(Br)c2)c1)C1CC1 | 70.7%
Cn1ccnc1CN1CCC2(CC1)CN(c1cncnc1)C(=O)CO2 | 57.9%
O=C1CC(c2cccnc2)c2c(c(C(=O)O)cn2-c2cccc(F)c2)N1 (stereo unspecified) | -18.3%
Cc1ccc(-c2nc(CN3CCN(CC(=O)N(C)C)CC3)cs2)o1 | 15.3%
Cn1ncc2c(NC3CN4CCC3CC4)nc(-c3ccncc3)nc21 (stereo unspecified) | 53.2%
O=C(NC1CC(F)(F)C1)[C@]12COC[C@H]1CN(Cc1ccsc1)C2 | 35.8%
COCCN(CCOC)C(=O)c1cnn(C)c1C | 90.7%
Cc1noc(C)c1-c1cncc(C2CCCN2Cc2ncc[nH]2)n1 (stereo unspecified) | 47.2%
CN(CCCOc1ccccc1Cl)C(=O)CN1CCCCCC1=O | 21.2%
COc1cccc(N2CCN(C(C(=O)O)c3ccc(OC)nc3)CC2)c1 (stereo unspecified) | 65.7%
Cc1csc(NC(=O)CN(C)CC2CCCN2c2cccnn2)n1 (stereo unspecified) | 48.5%
CNC(=O)CN1CCCC12CCN(C(=O)c1ccsc1)CC2 | -0.937%
O=C(c1cccnc1)N1CCC2(CC1)COC(COc1ccccn1)C2 (stereo unspecified) | -2.25%
CCCS(=O)(=O)N1CCN(c2ccc3nnc(CC)n3n2)CC1 | -37.2%
Cc1cc(C(N)=O)ccc1NC(=O)c1nc(N2CCCCC2)ncc1Cl | 49.3%
CCc1ncnc(N2CCCC(c3cc(C(N)=O)[nH]n3)C2)c1F (stereo unspecified) | -24%
CN(Cc1nc2ccccc2o1)CC1CCCN1c1cccnn1 (stereo unspecified) | 55%
COc1cccc(CNc2nc(C)cc(C)n2)c1OC | -11.7%
Cc1cccc(CN(C(=O)CS(C)(=O)=O)C(C)C)c1 | -12.9%
CC(NCCCN1CCCN(C)CC1)C(C)(C)C (stereo unspecified) | 26%
Cc1cccc(NC2CCN(C(=O)Nc3cc(C)on3)CC2)n1 | 37.2%
c1ncn(CC2CCCN(Cc3nnc(C4CC4)o3)C2)n1 (stereo unspecified) | -0.74%
Cc1nc(N2CCOCC2)nc2c1CCN(Cc1ccsc1)CC2 | 60.5%

Compound | INHIBITION
C[C@@H]1CN(Cc2cc3ccccc3n2C)CC[C@@]1(O)C1CC1 | 8.7%
CCc1ncc(C(=O)N2CCn3c(CC)nnc3C2)s1 | 53.9%
COc1ccc(CN2CCN(C(C)=O)CC2)cc1SC(F)(F)F | 21.9%
c1ccc(CCNc2cccc(C3CCCNC3)n2)cc1 (stereo unspecified) | 34%
CCc1cc(N(C)Cc2cc[nH]n2)n2nc(C)c(C)c2n1 | 81.7%
Cc1cnn(CC2CN(Cc3nc(-c4cccnc4)no3)CCO2)c1 (stereo unspecified) | -4.94%
Cc1cc(CN2CCN(Cc3ccccc3F)CC2)no1 | -4.35%
O=C(Cn1nc2c(cc1=O)CSCC2)N[C@@H](Cc1ccccc1)C(=O)O | -5.51%
CC(C)CNc1nc(C(=O)/N=c2\[nH]nc(C(C)(C)C)s2)cs1 | 11.5%
Cc1ccc(CN2CC[C@H]3OCC[C@@H](C(=O)N4CCCCO4)[C@@H]3C2)o1 | 61.5%
COC(=O)CCC(=O)N1CCc2nc(C(=O)N3CCCCC3)sc2CC1 | 57.1%
CCC1=NC(SCC(=O)c2ccc(Cl)cc2)c2cc(CC)sc2N1 (stereo unspecified) | 30%
Cc1nccn1-c1ccc(=O)n(CCNC(=O)Cc2ccccc2)n1 | 13.8%
O=C(c1ccoc1)N1CCOC2(COCCN(c3ncccn3)C2)C1 (stereo unspecified) | 46.6%
CC(C)(C)c1cnc(CN2CCN(c3ncccn3)CC2)o1 | 24.3%
CC(=O)N[C@@H]1CN(S(=O)(=O)c2ccc(Cl)cc2)C[C@H]1O | -0.232%
Cc1ccc(C)c(C(=O)NC2CCC(N3C(=O)CCC3=O)CC2)c1 (stereo unspecified) | -56.4%
Cc1cc(NC(=O)CN2CCn3c(nnc3C(C)C)C2)on1 | -0.219%
Cc1ccc(-c2noc(Cn3nc(C(N)=O)ccc3=O)n2)cc1 | 28.2%
O=C(C[C@@H]1COC[C@H]2CN(Cc3cccnc3)C[C@@H]12)N1CCCC1 | -11.6%
O=C(NCCCn1nc2ccccn2c1=O)NCCC1CCC1 | 37.9%
Cc1ccc(CNc2ccccc2SCCC(N)=O)s1 | 39.7%
Cc1nc(CNC2CCc3nc(C(C)C)nn3C2)oc1C (stereo unspecified) | 75.2%
CC(C)C1SCC(=O)Nc2c1c(O)nn2C1CCCCC1 (stereo unspecified) | 74.4%

Compound | INHIBITION
Cc1cc(NC(=O)NCCO)nn1-c1ccc(Cl)cc1Cl | 60.5%
Cc1nc(N)c2ccc(C3CCCN3)nc2n1 (stereo unspecified) | 26.55%
Cc1cc(CN(C)C2CCCN(Cc3noc(C)n3)C2)no1 (stereo unspecified) | -14.7%
COc1cc(-c2cnnc(NCCSC)n2)cc(OC)c1OC | 52.2%
COc1ccc(-c2csc(N)c2C#N)cc1OC | 1.58%
CC1CCc2nn(CCNC(=O)c3ccco3)c(=O)cc2C1 (stereo unspecified) | -16.9%
Cn1nccc1CCC(=O)N1CCOC(c2cnccn2)C1 (stereo unspecified) | 2.71%
CCN(Cc1cccc2c1OCO2)C(=O)Nc1ccccn1 | -67.3%
Cc1ccc(-n2cccn2)cc1S(=O)(=O)N1C[C@H]2CC[C@@H](C1)N(C)C2 | 48.1%
O=C1O[C@@H]2CN(c3ccc(Cl)cn3)C[C@@H]2N1CCc1ccc(F)cc1 | -2.04%
COCc1noc(Cn2c(=O)[nH]c3ccccc32)n1 | 74%
Cc1cccc(Nc2cc(C3CCCN(CC(N)=O)C3)ccn2)n1 (stereo unspecified) | 81.55%
Cc1nn(C)cc1-c1ccnc(N(C)Cc2ccon2)n1 | 49.6%
Cc1ccc(OCCN(C)Cc2cscn2)cc1 | -23.8%
COC(=O)C(NC(=O)C1CC1)c1cc(F)ccc1F (stereo unspecified) | 29.4%
Cc1csc(C(=O)N2CCCC(c3[nH]ncc3S(C)(=O)=O)C2)c1 (stereo unspecified) | 27.8%
Cc1c(C(=O)NCC(C)(C)S(C)(=O)=O)cccc1-c1ccccn1 | -53.2%
CC(=O)N1C[C@H]2CC[C@@H](C1)N(C(=O)CCc1n[nH]c3c1CCCC3)C2 | 48.5%
O=c1occ(CN2CCCCCC2)c(O)c1CN1CCOCC1 | -28.7%
CCc1ccc(CN(CCCn2ccnc2)Cc2ccc(C)s2)o1 | 52.3%
